7 molecules from ChEMBL document CHEMBL1961873, “Compounds: GSK PKIS; Assays: Nanosyn kinase panel” (2012) can be followed below.

Assay [1] deals with Rho-associated protein kinase 1 (Homo sapiens) (UniProt Q13464). To be noted: at 1 µM.
In assay [2] the target is Rho-associated protein kinase 2 (Homo sapiens) (UniProt O75116). To be noted: at 0.1 µM.
Assay [3] has the same target. To be noted: at 1 µM.
For assay [4], the target named is Ribosomal protein S6 kinase alpha-1 (Homo sapiens) (UniProt Q15418). To be noted: at 0.1 µM.
The target is the same in assay [5]. To be noted: at 1 µM.
The target in assay [6] is Ribosomal protein S6 kinase alpha-3 (Homo sapiens) (UniProt P51812). To be noted: at 0.1 µM.
For assay [7] the target is unchanged. To be noted: at 1 µM.
Assay [8] addresses Ribosomal protein S6 kinase alpha-2 (Homo sapiens) (UniProt Q15349). To be noted: at 0.1 µM.
The target is the same in assay [9]. To be noted: at 1 µM.
The target in assay [10] is Ribosomal protein S6 kinase alpha-6 (Homo sapiens) (UniProt Q9UK32). To be noted: at 0.1 µM.
Assay [11] has the same target. To be noted: at 1 µM.
For assay [12], the target named is T1, Serine/threonine-protein kinase Sgk1 (Homo sapiens) (UniProt O00141).
T1 sequence (whole entry): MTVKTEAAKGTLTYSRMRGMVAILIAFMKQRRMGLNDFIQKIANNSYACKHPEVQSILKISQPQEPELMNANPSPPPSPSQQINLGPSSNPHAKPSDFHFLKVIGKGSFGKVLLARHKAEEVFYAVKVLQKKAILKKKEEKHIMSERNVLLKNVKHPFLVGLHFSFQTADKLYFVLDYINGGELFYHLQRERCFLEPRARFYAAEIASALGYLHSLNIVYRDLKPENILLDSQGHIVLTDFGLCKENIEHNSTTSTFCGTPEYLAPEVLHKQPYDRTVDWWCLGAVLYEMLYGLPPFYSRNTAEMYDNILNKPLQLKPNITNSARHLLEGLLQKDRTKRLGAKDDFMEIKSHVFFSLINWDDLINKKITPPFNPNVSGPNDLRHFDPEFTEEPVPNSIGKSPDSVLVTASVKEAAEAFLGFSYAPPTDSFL
To be noted: at 0.1 µM.

In assay [13] the target is T1, Serine/threonine-protein kinase Sgk1 (Homo sapiens). To be noted: at 1 µM.
Assay [14] concerns the target T2, Serine/threonine-protein kinase Sgk2 (Homo sapiens) (UniProt Q9HBY8).
T2 sequence (whole entry): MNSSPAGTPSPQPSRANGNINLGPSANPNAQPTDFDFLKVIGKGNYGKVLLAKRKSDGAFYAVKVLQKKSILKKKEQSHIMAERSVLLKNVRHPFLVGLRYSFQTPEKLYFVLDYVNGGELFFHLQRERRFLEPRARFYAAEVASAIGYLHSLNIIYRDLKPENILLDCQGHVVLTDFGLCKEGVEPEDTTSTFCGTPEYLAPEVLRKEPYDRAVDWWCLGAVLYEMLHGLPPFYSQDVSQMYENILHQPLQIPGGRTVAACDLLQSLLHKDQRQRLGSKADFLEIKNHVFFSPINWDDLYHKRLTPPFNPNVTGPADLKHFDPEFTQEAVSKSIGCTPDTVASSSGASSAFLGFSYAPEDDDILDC
To be noted: at 0.1 µM.

In assay [15] the target is T2, Serine/threonine-protein kinase Sgk2 (Homo sapiens). To be noted: at 1 µM.
Assay [16] has as its target T3, Serine/threonine-protein kinase Sgk3 (Homo sapiens) (UniProt Q96BR1).
T3 sequence (whole entry): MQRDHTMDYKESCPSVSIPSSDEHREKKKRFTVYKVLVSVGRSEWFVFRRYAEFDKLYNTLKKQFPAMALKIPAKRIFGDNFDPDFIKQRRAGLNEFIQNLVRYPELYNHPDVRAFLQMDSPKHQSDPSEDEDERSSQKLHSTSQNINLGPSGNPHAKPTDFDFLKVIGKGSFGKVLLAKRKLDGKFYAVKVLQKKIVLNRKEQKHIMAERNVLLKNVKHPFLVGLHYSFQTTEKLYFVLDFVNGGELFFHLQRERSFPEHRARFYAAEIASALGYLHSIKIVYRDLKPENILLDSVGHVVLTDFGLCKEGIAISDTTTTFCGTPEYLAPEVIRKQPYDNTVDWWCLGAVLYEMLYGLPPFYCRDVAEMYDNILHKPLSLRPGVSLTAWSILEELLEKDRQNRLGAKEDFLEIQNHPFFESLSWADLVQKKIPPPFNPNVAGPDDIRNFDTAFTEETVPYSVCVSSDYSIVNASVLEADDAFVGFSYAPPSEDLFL
To be noted: at 0.1 µM.

Assay [17] has as its target T3, Serine/threonine-protein kinase Sgk3 (Homo sapiens). To be noted: at 1 µM.
Assay [18] concerns the target 5'-AMP-activated protein kinase catalytic subunit alpha-1 (Homo sapiens) (UniProt Q13131). To be noted: at 0.1 µM.
The target is the same in assay [19]. To be noted: at 1 µM.
The target of assay [20] is 5'-AMP-activated protein kinase catalytic subunit alpha-2 (Homo sapiens) (UniProt P54646). To be noted: at 0.1 µM.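 Also: mean inhibition measured on the AMPK complex of alpha2, beta1 and gamma1 subunits.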
Sequence of 5'-AMP-activated protein kinase catalytic subunit alpha-2 (Homo sapiens) (P54646 whole entry, looked up): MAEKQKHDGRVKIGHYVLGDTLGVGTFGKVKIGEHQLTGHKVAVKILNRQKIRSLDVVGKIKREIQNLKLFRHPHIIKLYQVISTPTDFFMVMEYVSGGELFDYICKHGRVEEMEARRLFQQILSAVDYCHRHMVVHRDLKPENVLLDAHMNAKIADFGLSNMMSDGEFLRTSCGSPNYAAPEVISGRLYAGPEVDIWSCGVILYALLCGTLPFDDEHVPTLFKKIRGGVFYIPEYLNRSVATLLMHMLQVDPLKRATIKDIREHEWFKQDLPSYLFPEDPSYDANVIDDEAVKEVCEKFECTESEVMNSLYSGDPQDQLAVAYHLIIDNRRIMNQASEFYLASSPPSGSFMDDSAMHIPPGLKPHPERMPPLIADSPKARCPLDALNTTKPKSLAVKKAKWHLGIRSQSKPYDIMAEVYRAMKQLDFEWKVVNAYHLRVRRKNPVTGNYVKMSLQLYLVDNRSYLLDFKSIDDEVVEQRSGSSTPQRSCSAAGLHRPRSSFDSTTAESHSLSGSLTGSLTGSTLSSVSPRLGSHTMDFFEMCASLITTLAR

Sequence of Rho-associated protein kinase 2 (Homo sapiens) (O75116 whole entry, looked up): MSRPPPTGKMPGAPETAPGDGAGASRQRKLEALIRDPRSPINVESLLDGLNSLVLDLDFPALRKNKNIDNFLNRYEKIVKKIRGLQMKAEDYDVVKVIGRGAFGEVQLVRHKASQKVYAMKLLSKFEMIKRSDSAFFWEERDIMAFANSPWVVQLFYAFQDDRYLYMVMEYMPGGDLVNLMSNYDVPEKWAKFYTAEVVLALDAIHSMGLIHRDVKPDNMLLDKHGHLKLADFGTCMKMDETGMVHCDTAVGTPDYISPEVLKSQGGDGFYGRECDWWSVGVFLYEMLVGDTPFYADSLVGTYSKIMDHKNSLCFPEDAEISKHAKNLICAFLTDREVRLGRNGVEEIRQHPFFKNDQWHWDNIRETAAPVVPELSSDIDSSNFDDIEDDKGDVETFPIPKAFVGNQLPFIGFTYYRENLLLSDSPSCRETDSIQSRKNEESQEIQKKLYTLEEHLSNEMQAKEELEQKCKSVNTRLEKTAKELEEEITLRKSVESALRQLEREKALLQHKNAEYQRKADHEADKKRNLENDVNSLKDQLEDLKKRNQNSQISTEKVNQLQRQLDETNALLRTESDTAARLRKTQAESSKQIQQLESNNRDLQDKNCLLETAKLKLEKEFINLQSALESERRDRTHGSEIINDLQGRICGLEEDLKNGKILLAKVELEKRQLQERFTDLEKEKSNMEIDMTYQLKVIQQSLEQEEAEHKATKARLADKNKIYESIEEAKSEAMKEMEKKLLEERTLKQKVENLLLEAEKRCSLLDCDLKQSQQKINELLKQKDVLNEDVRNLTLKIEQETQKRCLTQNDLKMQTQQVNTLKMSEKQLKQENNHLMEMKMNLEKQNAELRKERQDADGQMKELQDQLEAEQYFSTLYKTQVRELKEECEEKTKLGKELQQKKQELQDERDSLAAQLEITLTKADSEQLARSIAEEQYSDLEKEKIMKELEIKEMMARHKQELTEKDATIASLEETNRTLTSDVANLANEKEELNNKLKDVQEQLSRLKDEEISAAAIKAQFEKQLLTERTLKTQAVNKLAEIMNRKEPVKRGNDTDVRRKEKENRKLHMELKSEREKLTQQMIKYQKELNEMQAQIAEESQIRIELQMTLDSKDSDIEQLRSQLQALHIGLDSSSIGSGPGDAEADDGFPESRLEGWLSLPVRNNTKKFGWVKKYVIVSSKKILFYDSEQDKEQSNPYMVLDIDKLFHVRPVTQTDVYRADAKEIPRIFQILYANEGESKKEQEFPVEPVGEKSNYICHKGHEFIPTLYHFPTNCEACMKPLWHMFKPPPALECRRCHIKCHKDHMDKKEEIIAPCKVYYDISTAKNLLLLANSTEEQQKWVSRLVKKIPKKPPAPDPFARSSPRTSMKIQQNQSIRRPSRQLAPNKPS
Sequence of Ribosomal protein S6 kinase alpha-3 (Homo sapiens) (P51812 whole entry): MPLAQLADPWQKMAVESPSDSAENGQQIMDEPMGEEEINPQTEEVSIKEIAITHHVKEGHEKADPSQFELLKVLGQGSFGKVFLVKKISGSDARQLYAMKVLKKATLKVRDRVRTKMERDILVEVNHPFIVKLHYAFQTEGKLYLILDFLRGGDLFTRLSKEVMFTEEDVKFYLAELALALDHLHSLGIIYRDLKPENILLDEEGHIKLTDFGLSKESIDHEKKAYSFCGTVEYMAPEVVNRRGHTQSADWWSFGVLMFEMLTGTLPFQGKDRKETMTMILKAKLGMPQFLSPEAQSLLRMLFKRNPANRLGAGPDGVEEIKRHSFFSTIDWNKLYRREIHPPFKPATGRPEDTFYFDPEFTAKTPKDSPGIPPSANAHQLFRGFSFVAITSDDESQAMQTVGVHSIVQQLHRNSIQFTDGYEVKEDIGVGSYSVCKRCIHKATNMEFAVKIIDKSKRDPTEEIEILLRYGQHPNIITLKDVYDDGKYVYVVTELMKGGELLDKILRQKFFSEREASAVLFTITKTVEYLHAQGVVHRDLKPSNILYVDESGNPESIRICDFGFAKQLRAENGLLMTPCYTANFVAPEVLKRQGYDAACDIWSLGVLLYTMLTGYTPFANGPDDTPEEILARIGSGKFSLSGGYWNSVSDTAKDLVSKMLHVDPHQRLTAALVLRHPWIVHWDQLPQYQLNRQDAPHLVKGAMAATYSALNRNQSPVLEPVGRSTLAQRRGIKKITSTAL
Sequence of Ribosomal protein S6 kinase alpha-1 (Homo sapiens) (Q15418 whole entry): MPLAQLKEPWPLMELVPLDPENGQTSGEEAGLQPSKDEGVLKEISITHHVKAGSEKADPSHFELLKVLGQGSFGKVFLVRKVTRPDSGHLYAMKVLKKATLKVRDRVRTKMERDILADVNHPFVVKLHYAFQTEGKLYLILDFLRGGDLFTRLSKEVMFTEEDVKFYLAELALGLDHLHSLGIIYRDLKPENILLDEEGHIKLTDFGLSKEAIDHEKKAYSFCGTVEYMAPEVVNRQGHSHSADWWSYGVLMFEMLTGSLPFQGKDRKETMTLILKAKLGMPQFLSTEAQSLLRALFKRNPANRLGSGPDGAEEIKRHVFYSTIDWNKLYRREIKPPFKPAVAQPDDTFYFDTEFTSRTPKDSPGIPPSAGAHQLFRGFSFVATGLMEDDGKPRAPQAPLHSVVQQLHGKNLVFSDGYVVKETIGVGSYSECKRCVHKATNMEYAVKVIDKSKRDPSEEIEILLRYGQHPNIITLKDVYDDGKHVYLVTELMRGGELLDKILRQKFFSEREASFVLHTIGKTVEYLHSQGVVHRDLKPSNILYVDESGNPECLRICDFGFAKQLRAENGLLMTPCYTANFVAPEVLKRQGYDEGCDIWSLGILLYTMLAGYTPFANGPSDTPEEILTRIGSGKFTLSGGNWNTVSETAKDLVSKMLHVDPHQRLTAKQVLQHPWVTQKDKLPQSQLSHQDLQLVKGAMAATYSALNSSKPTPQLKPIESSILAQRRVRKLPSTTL
Sequence of Ribosomal protein S6 kinase alpha-6 (Homo sapiens) (Q9UK32 whole entry): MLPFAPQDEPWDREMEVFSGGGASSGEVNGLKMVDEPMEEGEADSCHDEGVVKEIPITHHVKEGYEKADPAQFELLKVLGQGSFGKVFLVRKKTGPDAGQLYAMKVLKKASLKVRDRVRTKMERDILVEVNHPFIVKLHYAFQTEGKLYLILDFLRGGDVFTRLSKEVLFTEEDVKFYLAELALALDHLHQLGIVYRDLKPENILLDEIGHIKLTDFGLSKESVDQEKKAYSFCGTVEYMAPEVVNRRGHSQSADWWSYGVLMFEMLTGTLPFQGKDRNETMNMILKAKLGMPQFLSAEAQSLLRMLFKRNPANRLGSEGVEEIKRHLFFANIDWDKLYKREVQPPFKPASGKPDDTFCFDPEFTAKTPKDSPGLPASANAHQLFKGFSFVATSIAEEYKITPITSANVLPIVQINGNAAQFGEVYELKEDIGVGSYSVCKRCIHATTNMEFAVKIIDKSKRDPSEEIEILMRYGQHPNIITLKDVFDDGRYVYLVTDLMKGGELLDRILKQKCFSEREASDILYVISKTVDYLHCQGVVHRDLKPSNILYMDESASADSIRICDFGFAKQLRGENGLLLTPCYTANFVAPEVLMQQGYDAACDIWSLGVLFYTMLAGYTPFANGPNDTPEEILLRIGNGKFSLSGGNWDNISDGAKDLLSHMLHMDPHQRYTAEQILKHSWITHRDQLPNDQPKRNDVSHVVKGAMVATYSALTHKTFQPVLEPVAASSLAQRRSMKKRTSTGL
Sequence of Ribosomal protein S6 kinase alpha-2 (Homo sapiens) (Q15349 whole entry): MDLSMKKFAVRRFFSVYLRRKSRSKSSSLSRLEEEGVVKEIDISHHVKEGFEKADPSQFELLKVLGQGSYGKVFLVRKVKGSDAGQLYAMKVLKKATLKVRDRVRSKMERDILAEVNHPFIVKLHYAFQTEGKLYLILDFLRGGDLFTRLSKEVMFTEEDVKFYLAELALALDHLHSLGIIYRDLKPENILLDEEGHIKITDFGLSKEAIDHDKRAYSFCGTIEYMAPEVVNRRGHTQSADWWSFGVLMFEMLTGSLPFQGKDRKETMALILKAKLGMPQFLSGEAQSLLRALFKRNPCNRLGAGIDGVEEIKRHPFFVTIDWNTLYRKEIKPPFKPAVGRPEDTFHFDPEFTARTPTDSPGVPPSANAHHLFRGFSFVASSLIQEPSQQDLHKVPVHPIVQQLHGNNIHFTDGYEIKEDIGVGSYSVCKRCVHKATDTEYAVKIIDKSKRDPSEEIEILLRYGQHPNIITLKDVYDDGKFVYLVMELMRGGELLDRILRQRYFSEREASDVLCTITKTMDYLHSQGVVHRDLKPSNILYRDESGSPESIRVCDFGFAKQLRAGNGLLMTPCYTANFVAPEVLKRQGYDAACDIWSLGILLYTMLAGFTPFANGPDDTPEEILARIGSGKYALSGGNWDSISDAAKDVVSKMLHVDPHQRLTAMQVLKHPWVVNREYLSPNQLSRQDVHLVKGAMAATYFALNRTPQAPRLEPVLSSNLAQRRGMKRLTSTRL

As usually defined, the inhibition is the change of the read-out against control, counted positive when it falls. Consider `COc1cccc(-n2nc(C)c3c(N/N=C(\C)c4ccncc4)ncnc32)c1`, for which the inhibition in assay [1] was -1.87%; in assay [2], -0.57%; in assay [3] it was -1.33%; in [4], -1.25%; in [5], -0.11%; in assay [6] it was 0.34%. Moreover, the inhibition was 1.55% in assay [7]; 1.45% in [8]; 0.23% in assay [9]; -0.47% in [10]; 0.03% in [11]; -0.15% in [12]. The inhibition is 0.8% in assay [13]; 1.28% in assay [14]; 5.85% in [15]; 0.38% in [16]; 0.52% in assay [17]; -0.66% in [18]. For the same molecule, the inhibition in assay [19] came to 0.55%; in assay [20], 2.15%.
For `NS(=O)(=O)c1ccc(Nc2cc(-c3cccc(O)c3)n[nH]2)cc1`, the inhibition in [1] is 2.17%; in assay [2] it was 3.43%; in assay [3], 4.85%; in assay [4], 2.5%; in assay [5], 6.11%; in assay [6], 2.14%. Also, the inhibition is 6.36% in assay [7]; 1.18% in [8]; 5.39% in assay [9]; 1.24% in [10]; 4.67% in [11]; 6.76% in assay [12]. In addition, the inhibition in [13] worked out at 4.48%; in [14], 2.52%; in assay [15], 1.36%; in assay [16], 6.64%; in assay [17] it was 2.75%; in assay [18], 5.36%. Also, the inhibition in [19] stood at 11.1%; in assay [20], 5.11%.
With `CCS(=O)(=O)c1ccc(OC)c(Nc2nccc(N(C)c3ccc4c(C)n[nH]c4c3)n2)c1`, the inhibition was 2.51% in assay [1]; 2.12% in assay [2]; 4.04% in assay [3]; -0.57% in assay [4]; 3.78% in [5]; -0.28% in [6]. Further, the inhibition in assay [7] is 0.94%; in assay [8], -0.47%; in [9], 1.56%; in [10] it was -1.99%; in assay [11] it was -0.55%; in assay [12] it was 2.43%. In addition, the inhibition in [13] stood at 2.8%; in [14], 4.15%; in assay [15], 2.6%; in assay [16], 3.28%; in assay [17] it was 1.75%; in assay [18], 1.93%. Further, the inhibition in assay [19] turned out to be 2.62%; in assay [20], 2.9%.
Turning to `Oc1cccc(-c2nc(-c3ccccc3)[nH]c2-c2ccncc2)c1`, the inhibition in [1] came out at 1.51%; in assay [2] it was 3.56%; in [3] it was 6.34%; in [4] it was 2.58%; in [5], 3.62%; in [6] it was 1.36%. In addition, the inhibition in assay [7] came out at 2.76%; in assay [8], 1.27%; in assay [9], 3.22%; in assay [10] it was 2.27%; in assay [11], 2.67%; in [12], 0.98%. Further, the inhibition is 4.8% in assay [13]; 1.32% in assay [14]; 4.97% in assay [15]; 3.71% in assay [16]; 1.35% in assay [17]; 2.62% in assay [18]. For the same molecule, the inhibition in assay [19] worked out at 3.13%; in assay [20], 3.23%.
For `c1ccc(Cc2nc3ccc(Nc4ncnc5ccccc45)cc3[nH]2)cc1`, the inhibition in [1] was found to be 1.95%; in assay [2] it was 2.34%; in [3] it was 4.82%; in assay [4], 2.52%; in assay [5], 4.1%; in assay [6], 0.88%. Also, the inhibition amounted to 2.69% in assay [7]; 1.07% in [8]; 3.24% in assay [9]; 0.96% in [10]; 0.98% in assay [11]; 1.05% in assay [12]. The inhibition came out at 6.43% in assay [13]; 1.59% in [14]; 5.44% in assay [15]; 2.24% in assay [16]; 3.66% in assay [17]; 3.03% in assay [18]. Also, the inhibition was 4.08% in assay [19] and -0.36% in [20].
In the case of `CC(C)c1ccc(Nc2nccc(-c3cnn4ncccc34)n2)cc1`, the inhibition in assay [1] was 10.9%; in assay [2], 5.29%; in assay [3], 24.7%; in assay [4], 0.96%; in [5], 3.69%; in assay [6], -0.01%. Besides, the inhibition in assay [7] was 2.08%; in assay [8], 0.12%; in assay [9], 2.76%; in [10], -0.42%; in assay [11], 1.84%; in assay [12] it was 1.8%. The inhibition in assay [13] came to 3.19%; in assay [14], 0.34%; in assay [15], 3.21%; in [16] it was 2.01%; in assay [17], 0.79%; in [18], 1.84%. For the same molecule, the inhibition in assay [19] is 3.55%; in assay [20], 2.35%.
In the case of `NC(=O)c1sc(-n2cnc3ccccc32)cc1OCc1ccccc1Br`, the inhibition came out at 3.15% in assay [1]; 2.13% in [2]; 3.77% in assay [3]; 1.32% in [4]; 3.02% in assay [5]; 1.56% in assay [6]. The inhibition worked out at 2.97% in assay [7]; 3.5% in assay [8]; 4.96% in assay [9]; 2.09% in [10]; 5.17% in assay [11]; 2.26% in assay [12]. For the same molecule, the inhibition came out at 2.46% in [13]; 4.32% in assay [14]; 4.07% in assay [15]; 1.99% in assay [16]; 2.42% in assay [17]; 2.42% in assay [18]. For the same molecule, the inhibition in assay [19] stood at 4.09%; in assay [20] it was 7.19%.
